These results are taken from paper PMC5836133, “The intracellular immune receptor Rx1 regulates the DNA-binding activity of a Golden2-like transcription factor”.

In all, about 16,000 sequences were measured (“e-score”: median about -0.044, highest 2% from about 0.38 on). The full list was thinned out, with the highest values kept by preference.

This test addresses T1, GST-NbGlk1(82-244) (Nicotiana benthamiana).
T1 chain: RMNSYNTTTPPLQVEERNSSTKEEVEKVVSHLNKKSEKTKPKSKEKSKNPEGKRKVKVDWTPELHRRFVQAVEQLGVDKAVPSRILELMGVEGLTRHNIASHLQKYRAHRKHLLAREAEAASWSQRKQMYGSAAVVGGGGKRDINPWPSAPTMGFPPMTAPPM
The experiment in a line: protein-binding microarray; NbGlk1 is a Golden2-like transcription factor of Nicotiana benthamiana; high values mean tight binding. The settings on record: protein: recombinant; tags: GST (pTH6838); dsDNA, one strand shown.
ATATATCG: the binding signal was determined as 0.276 ± 0.0574 E-score.

For the sequence AAAGATCT, the binding signal worked out at 0.38 ± 0.023 E-score.

AGATCTTC: the binding signal was 0.428 ± 0.0156 E-score.

Regarding AAATGGAT, the binding signal is 0.235 ± 0.0673 E-score.

ATATCAGG: the binding signal was determined as 0.305 ± 0.00775 E-score.

ATACGCGC: the binding signal came to 0.223 ± 0.0538 E-score.

For AACGGAAT, the binding signal is 0.285 ± 0.0635 E-score.

Regarding AACGATTC, the binding signal came out at 0.214 ± 0.0649 E-score.

Regarding AATCCGGG, the binding signal was 0.368 ± 0.0574 E-score.

As for AAGAGATT, the binding signal amounted to 0.4 ± 0.035 E-score.

CAATCCAC: the binding signal came out at 0.328 ± 0.0614 E-score.

Turning to AATCTAGG, the binding signal worked out at 0.4332 ± 0.00364 E-score.

On to ACAGATTG, for which the binding signal is 0.359 ± 0.0598 E-score.

Regarding AATATTGC, the binding signal amounted to 0.225 ± 0.0215 E-score.

On to AATCTGCA, for which the binding signal was 0.414 ± 0.00858 E-score.

For ATCCTATC, the binding signal is 0.258 ± 0.104 E-score.

On to AATCAATA, for which the binding signal came out at 0.274 ± 0.0307 E-score.

AAAGCAAT: the binding signal came out at 0.27 ± 0.0827 E-score.

As for ATATCAAA, the binding signal worked out at 0.228 ± 0.00678 E-score.

Regarding AAATCCTT, the binding signal stood at 0.392 ± 0.0185 E-score.

For ATCCTAAT, the binding signal was found to be 0.248 ± 0.0062 E-score.

As to AATCTAGC, the binding signal was 0.404 ± 0.00637 E-score.

As for AAATTCCC, the binding signal came out at 0.294 ± 0.0591 E-score.

For the sequence ATGAAATC, the binding signal was found to be 0.4523 ± 0.00241 E-score.

Consider AATATATT, for which the binding signal amounted to 0.285 ± 0.0974 E-score.

Take AAAATTCG: the binding signal amounted to 0.282 ± 0.0182 E-score.

Regarding AAAGATCG, the binding signal was determined as 0.278 ± 0.0495 E-score.

As for ATATGCTG, the binding signal was 0.258 ± 0.0732 E-score.

For the sequence AGGATTTG, the binding signal is 0.383 ± 0.0174 E-score.

AATCAGGG: the binding signal amounted to 0.313 ± 0.0785 E-score.

In the case of CAAATTCA, the binding signal turned out to be 0.203 ± 0.0475 E-score.

Consider ATTTTGCA, for which the binding signal was 0.238 ± 0.0203 E-score.

For the sequence AATCCTCG, the binding signal was 0.345 ± 0.0473 E-score.

Turning to CAATCACA, the binding signal worked out at 0.205 ± 0.12 E-score.

Turning to ATATCGAA, the binding signal stood at 0.272 ± 0.135 E-score.

On to AGACAGAT, for which the binding signal is 0.222 ± 0.0932 E-score.

Take ATATAAGA: the binding signal was 0.21 ± 0.0738 E-score.

Turning to ATAGGATC, the binding signal was determined as 0.255 ± 0.0193 E-score.

As for AAGGAATC, the binding signal is 0.396 ± 0.0666 E-score.

As for AAATCACC, the binding signal was 0.333 ± 0.00843 E-score.

Regarding ATCCAAAA, the binding signal came out at 0.261 ± 0.0307 E-score.

In the case of AGCGAGAT, the binding signal was determined as 0.269 ± 0.0866 E-score.

On to ATCCGCAA, for which the binding signal was found to be 0.325 ± 0.0306 E-score.

Consider ATTACGTG, for which the binding signal stood at 0.343 ± 0.0114 E-score.

With AAATCACG, the binding signal amounted to 0.381 ± 0.0177 E-score.

For CAGATTTC, the binding signal turned out to be 0.4864 ± 0.00115 E-score.

Consider ACAATATA, for which the binding signal is 0.206 ± 0.0382 E-score.

As for AGATTTAT, the binding signal worked out at 0.261 ± 0.0998 E-score.

Consider ATGTAATC, for which the binding signal was 0.462 ± 0.0104 E-score.

With ATCGCGTC, the binding signal came to 0.285 ± 0.0397 E-score.

With AAATCCGT, the binding signal was 0.401 ± 0.0483 E-score.

Turning to ATCCGCAG, the binding signal stood at 0.223 ± 0.00544 E-score.

With ATACGAAT, the binding signal turned out to be 0.352 ± 0.0554 E-score.

Regarding ATCACAGA, the binding signal worked out at 0.217 ± 0.141 E-score.

For the sequence AGTATCTC, the binding signal came out at 0.235 ± 0.067 E-score.

For the sequence AATCAAGG, the binding signal was 0.258 ± 0.0284 E-score.

Regarding ATCCCGAG, the binding signal was 0.211 ± 0.027 E-score.

For the sequence ACAAATCT, the binding signal came out at 0.374 ± 0.0338 E-score.

As for AGTGAAAT, the binding signal was found to be 0.208 ± 0.0317 E-score.

Take CAATCAGA: the binding signal was determined as 0.206 ± 0.101 E-score.

In the case of ATCGCACC, the binding signal turned out to be 0.247 ± 0.126 E-score.

Take CAATCTGG: the binding signal turned out to be 0.4139 ± 0.000981 E-score.

In the case of AAATCCGC, the binding signal was 0.432 ± 0.0197 E-score.

For the sequence ACCGGATC, the binding signal was 0.21 ± 0.0564 E-score.

As to AAGATATC, the binding signal was determined as 0.4749 ± 0.00348 E-score.

ATCTAACC: the binding signal amounted to 0.266 ± 0.0179 E-score.

As to AGGATTTC, the binding signal came to 0.469 ± 0.0121 E-score.

On to ATCAGCGA, for which the binding signal came to 0.229 ± 0.0488 E-score.

As to AGATTTGA, the binding signal amounted to 0.327 ± 0.0876 E-score.

For AATCCTTG, the binding signal is 0.336 ± 0.0164 E-score.

On to AATCCGCC, for which the binding signal is 0.372 ± 0.0634 E-score.

With CAAATCAA, the binding signal came to 0.228 ± 0.037 E-score.

Turning to ATAATTTC, the binding signal is 0.227 ± 0.0306 E-score.

On to ACAAATCG, for which the binding signal was determined as 0.297 ± 0.0369 E-score.

In the case of ATGATTGC, the binding signal amounted to 0.33 ± 0.019 E-score.

On to AATCTACC, for which the binding signal turned out to be 0.404 ± 0.00847 E-score.

With ATCGGATA, the binding signal amounted to 0.33 ± 0.0178 E-score.

With AGATATAG, the binding signal was 0.225 ± 0.0489 E-score.

Consider AATCACTG, for which the binding signal came to 0.269 ± 0.00608 E-score.

As for AATCAACA, the binding signal was determined as 0.259 ± 0.102 E-score.

For ATATTCTG, the binding signal worked out at 0.342 ± 0.04 E-score.

AAATCATT: the binding signal came out at 0.223 ± 0.00449 E-score.

AATCATAT: the binding signal amounted to 0.28 ± 0.0597 E-score.

As for ATCTCCAT, the binding signal worked out at 0.335 ± 0.0406 E-score.

For the sequence CAAATATG, the binding signal is 0.212 ± 0.061 E-score.

Regarding ATTCCCAG, the binding signal was 0.291 ± 0.0505 E-score.

Turning to ATGCAAAT, the binding signal is 0.299 ± 0.0135 E-score.

In the case of CAGATTCC, the binding signal turned out to be 0.473 ± 0.0158 E-score.

Consider AATTAGAT, for which the binding signal is 0.224 ± 0.00637 E-score.

On to AATCAGTG, for which the binding signal was determined as 0.266 ± 0.0198 E-score.

AGGGGATC: the binding signal was 0.316 ± 0.0502 E-score.

In the case of AGCAAATA, the binding signal was 0.221 ± 0.0663 E-score.

For ATTGCTAC, the binding signal came out at 0.23 ± 0.0982 E-score.

For the sequence ACAATCAA, the binding signal worked out at 0.223 ± 0.00556 E-score.

Turning to AATCAACT, the binding signal was 0.274 ± 0.00959 E-score.

Consider AAGGATAT, for which the binding signal is 0.387 ± 0.00749 E-score.

Take ATTCCCTC: the binding signal was determined as 0.372 ± 0.0111 E-score.

For AATCCAAG, the binding signal came out at 0.394 ± 0.00595 E-score.

Take ATTTCGTG: the binding signal worked out at 0.367 ± 0.0218 E-score.

For CAATCCGC, the binding signal turned out to be 0.305 ± 0.107 E-score.

AATCAAAA: the binding signal turned out to be 0.296 ± 0.0471 E-score.

As to AATCTAAT, the binding signal was found to be 0.412 ± 0.0116 E-score.

Regarding CAAAATCG, the binding signal came to 0.386 ± 0.0304 E-score.

Take ATTCGTAA: the binding signal worked out at 0.208 ± 0.00392 E-score.

In the case of AATCCGAC, the binding signal came to 0.375 ± 0.0477 E-score.

In the case of ATCTGTAG, the binding signal worked out at 0.3 ± 0.055 E-score.

Consider ATTTTCCC, for which the binding signal was determined as 0.304 ± 0.0203 E-score.

In the case of ATCAGTGA, the binding signal came to 0.218 ± 0.0932 E-score.

As for ATAGAAAT, the binding signal was determined as 0.249 ± 0.0207 E-score.

On to ACCGGAAT, for which the binding signal was 0.243 ± 0.0509 E-score.

For ACAGATCC, the binding signal is 0.234 ± 0.05 E-score.

With ATATATAC, the binding signal came out at 0.227 ± 0.00145 E-score.

Take ATCTCATA: the binding signal was 0.291 ± 0.0411 E-score.

Consider AATCCGGT, for which the binding signal was found to be 0.393 ± 0.0261 E-score.
